# In the library only some 9.9% were active in any assay of this set; here they are far more common.
# MCF10A rereplic = induces DNA re-replication in MCF 10a normal breast cells; actives 2.9% (n = 350,000); AID 624296; MCF 10A DNA re-replication, Hoechst nuclear intensity, 48 h; Potency, µM (highest dose often 46.1 µM), for inactives: top-dose activity, positive = re-replication, usual class: activators; note: potency is the fitted concentration of half-maximal effect; % of control where 0% means no effect; nearly all actives have a fitted effect of over 50% in size
# IL-1B inflam inh = inhibitors of inflammasome signaling (IL-1 beta secretion); activity change, % at 57.5 µM; actives 4.7% (n = 360,000); THP-1 LPS/ATP IL-1B secretion, AlphaLISA, 16 h; hits give low values; AID 743279; in the data active = activity change below about -50%; inconclusive = mostly about -30% to -49%; note: % is set by controls: 0 for no effect and ±100 for the full control effect
#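 THP-1 cells pretreated 1 hr with compounds (up to 57.5 uM final), then stimulated with LPS (250 ng/mL final) plus ATP (1.25 mM final); secreted IL-1B measured by AlphaLISA after 16 hr, decreased signal indicating inhibition.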
# KB-3-1 cytotox = KB-3-1 parental cell cytotoxicity. AID 1347075. actives 1.4% (n = 400,000). KB-3-1 viability, CellTiter-Glo ATP luminescence, 72 h. Potency, µM (doses to about 46.1 µM), actives largely listed as cytotoxic; note: potency is the fitted concentration of half-maximal effect; % is set by controls: 0 for no effect and ±100 for the full control effect; nearly all actives have a fitted effect of over 60% in size
#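 Here the drug-naive KB-3-1 line serves as comparator for MDR sub-line selectivity; cells received compound titrations, 72 h at 37 °C, then CellTiter-Glo readout.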
# KB-V1 cytotox = kills drug-selected multidrug resistant KB-V1 cells; KB-V1 MDR cells viability, CellTiter-Glo, 72 h; Potency, µM (titrated, usually from 46.1 µM), most hits filed as cytotoxic; actives 3.4% (n = 400,000); AID 1347076; note: potency is the fitted concentration of half-maximal effect; % is set by controls: 0 for no effect and ±100 for the full control effect; nearly all actives have a fitted effect of over 60% in size
#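 In this primary screen, KB-V1 cells overexpressing P-gp are incubated with library compounds (lowest to highest concentration) for 72 h at 37 degrees C before a luminescent ATP viability read.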
# SW480 rerep = inducers of DNA re-replication in SW480 colon cancer cells; actives 1.8% (n = 340,000); SW480 DNA re-replication, Hoechst DNA content imaging, 48 h; Potency, µM (top dose mostly 46.1 µM), inactives show at the top dose re-replication activation, hits mostly activators; note: potency is the fitted concentration of half-maximal effect; % of control where 0% means no effect; nearly all actives have a fitted effect of over 55% in size
#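 Compounds, transferred as 23 nL by pin tool, were incubated with cells for 48 hr; DNA content per nucleus was then quantified by Hoechst staining and fluorescence plate imaging.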
# * marks the source's active call; other numbers are inactive results; i = inactive; ? = inconclusive; / = not tested or not shown; [ ] = dose if it differs, or a comment. Unless noted, calls come from the whole dose curve; as a rule, active = well fitted curve in the direction sought with a large enough effect; inconclusive = small, poorly fitted or top-dose-only effect, or another doubt; inactive = no such curve, though single readings can be large; an effect the other way counts as inactive or inconclusive.
SMILES,MCF10A rereplic,IL-1B inflam inh,KB-3-1 cytotox,KB-V1 cytotox,SW480 rerep
CC(=NN=C(C)c1ccc(O)cc1)c1ccc(O)cc1,14%,-10,?,i,-10%
CN(C)CCC(=O)C(Cc1ccccc1)c1ccccc1 (stereo unspecified),4.1µM*,-99*,i,?,?
O=C(Nc1ccccc1Cl)c1ccccc1,1%,-1,i,i,-1%
COc1cccc(CN(C)C(=O)CN2C(=O)NC3(CCCc4ccccc43)C2=O)c1 (stereo unspecified),-3%,23,i,21µM*,-3%
CCOc1ccc(C(=O)Nc2ccc(N3CCN(C)CC3)cc2)cc1Br,?,-52*,?,i,?
Cc1cc(C(=O)NNC(=O)c2ccc(NC(=O)CC#N)cc2)c(C)o1,1%,6,i,i,-6%
c1ccc(CCCNc2ncnc3nc[nH]c23)cc1,-4%,4,?,i,-12%
O=C(CCNC(=O)c1ccco1)NC(Cc1c[nH]c2ccccc12)C(=O)O (stereo unspecified),2%,21,i,i,2%
CCc1ccccc1NC(=O)c1ccccc1Sc1ccc([N+](=O)[O-])cc1Cl,1%,-55*,i,i,-3%
COC(=O)[C@@]12CCCCN1[C@H](c1ccc(-c3ccc(OC)cc3)cc1)[C@@H]1C(=O)N(C)C(=O)[C@@H]12,-5%,-12,?,i,11%
Cc1ccc(S(=O)(=O)N2CCN(S(=O)(=O)N3CCCCC3)CC2)cc1C,-31%,-5,i,i,-5%
COC(=O)/C=C/C(=O)N1CCN(c2ccccc2C)CC1,?,-108*,i,i,?
Cc1nc(CS(=O)c2ccc(Cl)cc2)cc(NCc2ccc(Cl)cc2Cl)n1 (stereo unspecified),?,-77*,?,?,-7%
CCC(C)n1c(=N)c(C#N)cc2c(=O)n3cccc(C)c3nc21 (stereo unspecified),?,11,i,i,-8%
O=C(O)/C=C/c1ccc([N+](=O)[O-])o1,?,-20,i,i,?
O=C(CN1C(=O)NC2(CCCCCCC2)C1=O)Nc1cccc(Br)c1,10%,-5,i,i,-6%
COc1ccc(NC(=O)c2cc(S(=O)(=O)N3CCS(=O)(=O)CC3)ccc2Cl)cc1,0%,-2,i,i,-3%
Cc1cccc(NC(=O)CSCC(=O)Nc2sccc2C#N)c1,2%,1,i,?,-1%
COc1ccc(-c2ccc(SCC(=O)c3cccs3)nn2)cc1OC,4%,-18,i,2.3µM*,3%
Cc1cccn2c(=O)c3cc(C(=O)NCCCn4ccnc4)n(C)c3nc12,?,?,i,i,?
COc1cc(Cl)c(C)cc1NC(=O)NC1COc2ccccc2C1 (stereo unspecified),/,/,i,i,/
CC(=Nc1ccccc1)c1sc2ccccc2c1O,?,-2,i,21µM*,12%
CCOC(=O)c1sc(N(Cc2ccccc2)C(=O)CSc2ncn[nH]2)nc1C,?,-52*,i,i,2%
Cc1ccc(Cl)cc1N1CCN(C(=O)c2noc(C(C)C)c2[N+](=O)[O-])CC1,12%,-81*,i,?,?
C(=N\Nc1nc(Nc2ccccc2)nc(N2CCOCC2)n1)/c1c[nH]c2ccccc12,16µM*,-81*,?,23µM*,0.82µM*
SMILES,MCF10A rereplic,IL-1B inflam inh,KB-3-1 cytotox,KB-V1 cytotox,SW480 rerep
COc1cc(Nc2ccc(S(N)(=O)=O)cc2)c([N+](=O)[O-])nc1[N+](=O)[O-],1%,-3,i,i,7%
OC(Cc1ccccc1Br)c1ncc(-c2cccc(C(F)(F)F)c2)[nH]1 (stereo unspecified),/,-61*,i,?,/
O=c1cc(CN2CCN(CCO)CC2)c2cc3c(cc2o1)CCC3,1%,0,i,i,-4%
N#CC(c1ccccc1)c1ccc2c(C(F)(F)F)cc(C(F)(F)F)nc2n1 (stereo unspecified),?,-83*,?,i,-3%[9.22 µM]
O=[N+]([O-])c1ccc(-c2nc(Nc3cccc(O)c3)c3ccccc3n2)cc1,?,-70*,i,?,2%
O=c1[nH]c2ccccc2nc1/C=C/c1ccc(Cl)cc1,18µM*,6,i,i,21µM*
COc1cc(/C=C/C(=O)O)ccc1OS(=O)(=O)c1ccc(C)cc1,-7%,-1,i,i,-3%
CCCCN1C(=O)C2Cc3c([nH]c4ccccc34)CN2C1=S (stereo unspecified),?,-88*,i,?,-2%
Cn1c(/C=C/c2ccc([N+](=O)[O-])o2)nc2ccccc2c1=O,5.2µM*,-98*,1.8µM*,?,1.8µM*
COc1cc(-c2nc3cnccn3c2Nc2ccccc2)ccc1O,?,156,?,i,1%
O=S(=O)(NC1=NCCCCC1)c1ccc2sc(NS(=O)(=O)c3ccc4ccccc4c3)nc2c1,?,-54*,?,i,0%
O=C(c1cc(COc2ccc(F)cc2Cl)on1)N1CCCC(OCc2cccnc2)C1 (stereo unspecified),-4%,-29,i,9.2µM*,-7%
Cc1ccc(S(=O)(=O)Nc2ccc3nc(-c4cccn4C)[nH]c3c2)cc1,14%,-50*,?,i,-4%
COc1cc(-c2cc(=O)c3c(C)cc(O)cc3o2)cc(OC)c1OC,2%,14,?,2.6µM*,-1%
O=C(CCCN1C(=O)NC2(CCCC2)C1=O)NCc1ccccc1,3%,29,i,i,-6%
COC(=O)CNC(=O)c1ccc(F)cc1,-8%,3,i,i,0%[9.22 µM]
Brc1ccc(Cn2c(-c3cncs3)nc3ccccc32)cc1,4%,-3,i,16µM*,1%
COC(=O)c1c(NC(NC(=O)c2ccccc2)(C(F)(F)F)C(F)(F)F)sc2c1CCN(C)C2,?,11,i,i,0.52µM*
CSc1ncccc1C(=O)OCc1ccc([N+](=O)[O-])cc1,1%,-22,i,i,-13%
CN1CCN(c2ccc(NC(=O)c3cccs3)cc2)CC1,-29%,-12,i,i,?
CCOC(=O)[C@@H](C)NS(=O)(=O)N(Cc1ccccc1)[C@H](C(=O)OC)C(C)C,0%,2,i,?,?
CCC(=O)/C=C1/Sc2ccc(OC)cc2N1CC,-3%,0,i,i,-2%
CC(C)Nc1nc(NC2CCCC2)nc(N2CCOCC2)n1,11%,-99*,i,?,2%
O=c1[nH][nH]c(-c2ccccc2)c1C=Nc1ccc(OC(F)(F)F)cc1,-6%,-12,i,?,-2%
O=C(Nc1ccc2c(c1)OCCO2)Nc1nnc(-c2ccncc2)s1,/,/,i,i,/
OC(CNC1Cc2ccccc2C1)COc1ccc(Cl)cc1 (stereo unspecified),13%,-7,i,i,-4%
